# Pol beta inh – DNA polymerase beta (human) inhibition; Pol beta primer extension/strand displacement, fluorescence kinetic; AID 485314; P06746; 340,000 tested, 1.3% active; Potency, µM (doses to about 114 µM), inactives show at the highest dose activity change, negative = inhibition, most hits filed as inhibitors; note: potency is the fitted concentration of half-maximal effect; % is set by controls: 0 for no effect and ±100 for the full control effect
#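 Reaction started by 50 nM substrate onto compound-treated Pol beta (10 nM, 15 min preincubation, room temperature); plates read at 0 min and 10 min. Normalized concentration-effect data fitted by four-parameter Hill equation.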
# Pol eta inh-1 – blocks human DNA polymerase eta activity; recombinant Pol eta, fluorescent DNA replication assay; Potency, µM (titrated, usually from 114 µM), for the others: top-dose activity change, negative = inhibition, most hits filed as inhibitors; 390,000 tested, 1.2% active; AID 588591; note: potency is the fitted concentration of half-maximal effect; % is set by controls: 0 for no effect and ±100 for the full control effect
# Target sequence (Q9Y253 whole entry, looked up): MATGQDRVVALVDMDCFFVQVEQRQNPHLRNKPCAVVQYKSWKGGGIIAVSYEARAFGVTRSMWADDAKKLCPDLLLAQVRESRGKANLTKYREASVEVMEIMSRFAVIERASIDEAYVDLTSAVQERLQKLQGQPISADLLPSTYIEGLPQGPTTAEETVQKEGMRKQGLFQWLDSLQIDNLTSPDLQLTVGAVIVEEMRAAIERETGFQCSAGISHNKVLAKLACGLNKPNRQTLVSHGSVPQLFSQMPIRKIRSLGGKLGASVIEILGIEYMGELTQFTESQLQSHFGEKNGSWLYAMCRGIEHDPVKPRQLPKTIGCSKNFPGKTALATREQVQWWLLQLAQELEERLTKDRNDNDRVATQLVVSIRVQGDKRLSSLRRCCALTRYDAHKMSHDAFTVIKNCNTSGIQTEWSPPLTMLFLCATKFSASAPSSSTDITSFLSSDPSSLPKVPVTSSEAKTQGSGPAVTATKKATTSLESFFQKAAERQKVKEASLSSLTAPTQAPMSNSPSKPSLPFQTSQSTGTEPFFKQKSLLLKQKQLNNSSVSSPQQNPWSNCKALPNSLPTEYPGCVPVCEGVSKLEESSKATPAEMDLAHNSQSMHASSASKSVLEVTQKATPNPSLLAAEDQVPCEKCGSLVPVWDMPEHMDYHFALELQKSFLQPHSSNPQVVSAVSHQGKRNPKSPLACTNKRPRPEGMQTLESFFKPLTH
#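 Fluorescent replication assay: 50 nM final substrate added after a 15 min room-temperature compound preincubation with 10 nM enzyme. Signal taken at 0 min and again at 10 min.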
# POLI inh – blocks human DNA polymerase iota activity | Potency, µM (doses to about 115 µM), for inactives: at the top dose activity, negative = inhibition, actives largely listed as inhibitors | Pol iota fluorescent replication assay, 10 min | 390,000 tested, 1% active | AID 588590 | Q9UNA4; note: potency is the fitted concentration of half-maximal effect
#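 Fluorescent replication assay read twice, at 0 min and 10 min after adding 50 nM (final) substrate. Enzyme (10 nM) and compounds were first incubated 15 min at room temperature; enzyme-free buffer wells were negative controls.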
# PI5P4K alpha inh – inhibitors of human PI5P4K alpha | max response, % | AID 652105 | 330,000 tested, 1.2% active | PI5P4Kalpha enzyme, ADP-Glo luminescence, 60 min; hits give low values; active = max response of -50% or lower; inconclusive = between -30% and -50%; inactive = -30% or higher; note: value at the top dose of about 77 µM; % is set by controls: 0 for no effect and ±100 for the full control effect
#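 Reactions run in 0.038 M HEPES pH 7.4, 0.28 mM EGTA, 0.1% CHAPS and 5% DMSO, with PI5P4Kalpha, substrate, compound and 5 microM ATP final, one hour at room temperature. Readout is ADP-Glo luminescence.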
# Pol kappa inh-1 – inhibitors of human DNA polymerase kappa; Q9UBT6; purified Pol kappa, fluorescent DNA synthesis assay, 10 min; Potency, µM (series often up to 107 µM), without a hit: top-dose activity, negative = inhibition, usual class: inhibitors; 400,000 tested, 0.53% active; note: potency is the fitted concentration of half-maximal effect; % is set by controls: 0 for no effect and ±100 for the full control effect
#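 Kinetic fluorescence screen: compound preincubated 15 min RT with 10 nM enzyme; 50 nM substrate (final) initiates; reads at 0/10 min.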
# WRN inhibitor – blocks human WRN helicase. WRN helicase unwinding, fluorescent forked duplex, kinetic. Potency, µM (top dose mostly 114 µM), without a hit: top-dose activity change, negative = inhibition, most hits filed as inhibitors. 360,000 tested, 0.46% active. Q14191; note: potency is the fitted concentration of half-maximal effect; % is set by controls: 0 for no effect and ±100 for the full control effect; nearly all actives have a fitted effect of over 55% in size
#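 Primary qHTS, 1536-well format. 20 nM WRN + compound, 15 min RT; start with 100 nM forked fluorophore/quencher duplex, 2 mM ATP (final); kinetic read ex 525/em 598 nm.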
# PGK validate – validation of Trypanosoma brucei phosphoglycerate kinase inhibitors; shares compounds with Pol kappa inh-1; 500 tested, 79% active; Potency, µM (titrated, usually from 57.5 µM), for inactives: top-dose activity change, negative = inhibition, most hits filed as inhibitors; TbPGK coupled GAPDH assay, Kinase-Glo luminescence; note: potency is the fitted concentration of half-maximal effect; % is set by controls: 0 for no effect and ±100 for the full control effect; nearly all actives have a fitted effect of over 65% in size
# POLI cherry-pick – Human Pol iota inhibitor confirmatory assay. shares compounds with Pol kappa inh-1. Pol iota primer extension, TAMRA/BHQ fluorescence. Potency, µM, usual class: inhibitors. 1,500 tested, 77% active. AID 720496; note: potency is the fitted concentration of half-maximal effect
# GALK inh confirm – galactokinase (human) inhibition, confirmation | purified GALK, Kinase-Glo ATP depletion luminescence | shares compounds with Pol eta inh-1 | 150 tested, 70% active | Potency, µM (top dose mostly 115 µM), for the others: at the top dose activity, negative = inhibition, most hits filed as inhibitors
# Redox cycling – counter-screen for GALK inhibitors: redox cycling H2O2 generation; AID 2035; Potency, µM (series often up to 115 µM), without a hit: at the highest dose activity change, negative = H2O2 signal, hits mostly inhibitors; 150 tested, 40% active; Phenol red-HRP H2O2 redox cycling, absorbance 600 nm; shares compounds with Pol eta inh-1
# HEK293 tox – HEK-293 cytotoxicity, GALK inhibitor secondary | shares compounds with Pol eta inh-1 | HEK-293 viability, ATP luminescence (CellTiter-Glo), 24/48 h | Potency, µM (series often up to 46.1 µM), for the others: at the top dose activity change, negative = cytotoxicity, usual class: inhibitors | 170 tested, 10% active | AID 2547; note: potency is the fitted concentration of half-maximal effect; % is set by controls: 0 for no effect and ±100 for the full control effect
# Pol kappa inh-2 – confirmation of human DNA polymerase kappa inhibitors | shares compounds with Pol eta inh-1 | purified Pol-kappa, fluorescent strand-displacement substrate | Potency, µM, hits mostly inhibitors | 920 tested, 76% active | AID 720501; note: potency is the fitted concentration of half-maximal effect
# Pol eta inh-2 – Pol eta (human) inhibition, cherry-pick confirmation | shares compounds with Pol eta inh-1 | Pol eta primer extension, TAMRA/BHQ fluorescence, 10 min | Potency, µM, usual class: inhibitors | 2,600 tested, 64% active | AID 720502; note: potency is the fitted concentration of half-maximal effect
# Active calls of the source: *; u = inconclusive; x = no result shown; [ ] = another dose, or the depositor's remark. Most compounds without a hit are left out; they make up all but 2.8% or so of the library. Unless noted, calls come from the whole dose curve; as a rule, active = well fitted curve in the direction sought with a large enough effect; inconclusive = small, poorly fitted or top-dose-only effect, or another doubt; inactive = no such curve, though single readings can be large; an effect the other way counts as inactive or inconclusive.
SMILES,Pol beta inh,Pol eta inh-1,POLI inh,PI5P4K alpha inh,Pol kappa inh-1,WRN inhibitor,POLI cherry-pick,Pol eta inh-2,others
Cc1ccc(-c2nc3ccccc3s2)cc1NC(=S)NC(=O)c1cccc2ccccc12,1%,-5%,-9%,20,2%,-22%,x,x,
O=C(/C=C/c1ccc(Br)cc1)NC(=S)Nc1ccc(S(=O)(=O)Nc2nccs2)cc1,u,u,16%,-7,-5%,-27%[11.6 µM],15*,17*,
CC1(C)C=C2C(=NN(c3ccccc3)C(N)=C2C#N)CO1,-13%,18µM*,14µM*,6,-3%,3%[57.1 µM],u,x,GALK inh confirm=27µM*;Redox cycling=12µM*;HEK293 tox=1%
Cc1cc(C)cc(NC(=O)C(=O)NCC(c2cccnc2)N2CCN(c3ccccc3)CC2)c1 (stereo not given),0%,-7%,-12%,x,-11%,x,x,x,
COc1ccc(CC(=O)Nc2sc3c(c2C(=O)Nc2ccc(C)cc2)CCCCC3)cc1,u,u,-21%,x,-16%,x,x,u,Pol kappa inh-2=u
Cc1cc2nc3c(=O)[nH]c(=O)[nH]c3nc2c([N+](=O)[O-])c1N,35µM*,3.5µM*,u,-76*,28µM*,50µM*,24*,21*,Pol kappa inh-2=17*
COc1cc(/C=C/C=C2/CC/C(=C/C=C/c3ccc(O)c(OC)c3)C2=O)ccc1O,x,5µM*,3.5µM*,-93*,14µM*,40µM*,21*,15*,
O=C1NC(=S)S/C1=C\C=C\c1ccc([N+](=O)[O-])o1,u,2.2µM*,2.2µM*,-96*,10µM*,40µM*,2.7*,4.8*,PGK validate=2.6µM*;Pol kappa inh-2=4.7*
COC(=O)c1ccccc1-c1c2ccc(=N)cc-2oc2cc(N)ccc12,x,50µM*,79µM*,-8,28µM*,4.7µM*,24*,76*,Pol kappa inh-2=47*
O=C(O)c1cccc(-c2ccc(/C=N/NC(=O)c3cccnc3)o2)c1,25µM*,10µM*,u,-26,-42%,-24%[57.1 µM],u,30*,
O=C(O)c1ccc(N2C(=O)/C(=C/c3ccc(-c4ccc([N+](=O)[O-])cc4)o3)C=C2c2ccccc2)cc1,10µM*,3.5µM*,u,-94*,u,56µM*,8.4*,7.6*,
N#CC(C#N)=C1C=C2C=C(N3CCCCCC3)CCC2CC1 (stereo not given),40µM*,50µM*,45µM*,0,u,15µM*,42*,17*,
CC(C)(C)c1ccc(OCCSc2nc3ccccc3n2CC(=O)O)cc1,88%,-17%,8%,9,-4%,-6%,x,x,
O=C(Nc1ccc(F)cc1F)N1CCc2c(sc3c2CCCC3)C1c1ccc(F)cc1 (stereo not given),0%,-15%,-1%,x,-7%[60.1 µM],x,x,x,
COc1ccc(C(=O)N2C(=S)NC(=O)/C2=C\c2ccc(C)cc2)cc1,50µM*,u,u,-29,u,50µM*,75*,u,
OCC[N+]1(CCc2ccccc2)CCOCC1,x,x,1%,x,5%,x,x,x,
CC(C)=CCc1cc(-c2oc3cc(O)cc(O)c3c(=O)c2O)ccc1O,x,u,u,-55*,-14%,-4%[11.6 µM],x,x,PGK validate=-28%
Cc1c(O)ccc2c(CN3CCN(Cc4ccccc4)CC3)cc(=O)oc12,-2%,-8%,14%,0,8%,4%,x,x,
N#Cc1c(-c2ccccc2)nc(SCC(=O)N2c3ccccc3Sc3ccccc32)[nH]c1=O,25µM*,40µM*,u,-22,-14%,u,84*,u,GALK inh confirm=30µM*;Redox cycling=-4%;HEK293 tox=1%
COc1ccc2[nH]cc(S(=O)(=O)c3ccc(C)c(C)c3)c(=O)c2c1,5%,-2%,34%,x,-8%,x,x,x,
Oc1cc2c(cc1O)[C@H]1c3ccc(O)c(O)c3OC[C@@]1(O)C2,x,14µM*,7.9µM*,u,22µM*,45µM*,38*,27*,Pol kappa inh-2=24*
CCCCCCCCCCCCCCCCCCNc1ccn(C2OC(COP(=O)(O)OCC3OC(n4cc(F)c(=O)[nH]c4=O)CC3O)C(O)C2O)c(=O)n1 (stereo not given),x,14µM*,18µM*,-69*,45µM*,40µM*,42*,43*,Pol kappa inh-2=27*
CCN(CCCNc1cc2c(c(N)c1S(=O)(=O)O)C(=O)c1ccccc1C2=O)c1ccccc1,x,25µM*,x,-56*,x,5%[11.6 µM],67*,76*,Pol kappa inh-2=u
NS(=O)(=O)c1ccc(NC(=S)NNC(=O)c2ccc(Br)o2)cc1,96%,-15%,19%,2,-3%,2%,x,x,GALK inh confirm=u;Redox cycling=-2%;HEK293 tox=19%
COc1ccc(Br)cc1CNC(=O)CN1C(=O)c2cccnc2Oc2ccc(C)cc21,33%,u,u,x,-16%,x,u,x,
Cc1ccc(-c2cc(C(=O)N/N=C/c3ccc([N+](=O)[O-])o3)c3ccccc3n2)o1,-9%,50µM*,u,u,u,-14%[11.6 µM],u,30*,

# Source: PubChem
